High-throughput results as filed in PubChem.
Rows were chosen to be rich in hits. Some 1.1% of all compounds tested hit in one or more screens of this group.
GALR2 blocker: antagonists of human galanin receptor 2 (GALR2). GALR2-expressing cells, antagonist mode. inhibition, % at 4 µM. hit rate 0.39% among 140,000. AID 828;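 also: cells stimulated with galanin 1-16 at roughly its EC80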
S1P2 antag: S1P2 (human) receptor antagonism; inhibition, % at 5 µM; hit rate 0.21% among 97,000; AID 736; cell-based S1P2 antagonist assay, inhibition at 5 uM; O95136; in the data active = inhibition above about 45%;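 also: CRE beta-lactamase reporter cells expressing human S1P2 stimulated with S1P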
Target sequence (O95136 whole entry, looked up): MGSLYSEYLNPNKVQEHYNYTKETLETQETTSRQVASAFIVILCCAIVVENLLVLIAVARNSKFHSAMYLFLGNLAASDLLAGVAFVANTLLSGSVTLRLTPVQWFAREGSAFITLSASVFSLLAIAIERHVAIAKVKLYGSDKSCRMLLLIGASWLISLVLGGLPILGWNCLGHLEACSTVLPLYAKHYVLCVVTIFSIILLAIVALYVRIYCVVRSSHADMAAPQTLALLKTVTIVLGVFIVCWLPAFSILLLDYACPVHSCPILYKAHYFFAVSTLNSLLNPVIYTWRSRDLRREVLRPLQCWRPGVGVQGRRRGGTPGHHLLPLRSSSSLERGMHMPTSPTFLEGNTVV
GALR2 ag: agonists of human galanin receptor 2 (GALR2); GALR2-expressing cells, agonist activation read-out; activation, % (concentration not given with the values); hit rate 0.48% among 140,000; in the data active = activation above about 5%, passing the limit was not always enough
S1P2 agonist: activates the human S1P2 receptor. O95136. S1P2-expressing cell line, agonist reporter read-out. activation, % at 4.5 µM. hit rate 0.46% among 97,000. AID 729; in the data active = activation above about 16%
GALR2 ant conf: GALR2 (human) antagonism confirmed; GALR2-expressing cells, antagonist mode, inhibition; AID 866; shares compounds with GALR2 blocker; inhibition, % at 4 µM; hit rate 60% among 480;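 also: cells stimulated with galanin at about its EC80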
BLA inhib ctr: counter-screen for GALR2 antagonists: beta-lactamase reporter inhibitors; shares compounds with GALR2 blocker; AID 867; hit rate 36% among 480; CHO NFAT-BLA reporter, beta-lactamase FRET, thapsigargin-stimulated; inhibition, % at 4.2 µM;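 active = inhibition above the mean inhibition across tested compounds plus 3 SD, cut at about 27% in these data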
Hits are given with their value; n = inactive; x = not tested or not shown. Rule as the data show it, unless noted: active = inhibition above about 27%; inactive = the rest.

SMILES	GALR2 blocker	S1P2 antag	GALR2 ag	S1P2 agonist	GALR2 ant conf	BLA inhib ctr
O=C(Nc1cc(N2CCOCC2)ncn1)NC1(C(F)(F)F)Oc2ccccc2O1	n	n	n	n	x	x
CCOc1ccc(C2=Nn3c(nnc3-c3ccccc3OC)SC2)cc1	33.5	n	5.3	n	31.9	59.9
Cc1ccc(OCc2nnc(SCC(=O)Nc3nccs3)n2-c2ccccc2)cc1C	n	n	n	n	x	x
O=S(=O)(/C(=C/c1ccc(C(F)(F)F)cc1)c1nc2ccccc2[nH]1)c1ccccc1	38.5	x	n	x	51.2	44.7
COc1ccc(Nc2nc(N)nc(CSc3nnc(C)s3)n2)cc1	n	n	n	n	x	x
CCn1nc(C(=O)OC(C(=O)c2c[nH]c3ccccc23)c2ccccc2)c2ccccc2c1=O (stereo not drawn)	n	n	n	n	x	x
O=C(/C=C/c1ccccc1)Nc1ncn[nH]1	29.9	n	n	n	37.3	n
COC(=O)Nc1ccc2c(c1)N(C(=O)CCN1CCN3CCCC3C1)c1ccccc1CC2 (stereo not drawn)	27.8	x	n	x	n	n
CCCNC(=O)c1ccc(C2SCC(=O)N2CCc2ccccc2)cc1 (stereo not drawn)	n	x	n	x	x	x
